Measured values published in paper PMC12431657, “Discovery and mechanistic insights of dibenzoylmethane as a broad spectrum inhibitor of coronavirus” (PLOS Pathogens, 2025).
Among all 3,300 compounds or so, about 95 (3%) showed an effect of 50% or more. The entries come from a sample that favours strong results as a whole.

tested on: HCoV-229E; design: species or system Huh-7; HTS, protection from HCoV-229E induced cell death, luminescent cell viability (CellCounting-Lite 2.0), inhibition rate; conditions: 24 h post infection, 1 h compound pre-incubation; 10 µM; inhibitor

Row | Structure (SMILES) | 229E Inhibition rate [%]
1 | C/C(=C\CC[C@@H](C)[C@H]1CC[C@@]2(C)C3=CC[C@H]4C(C)(C)[C@@H](O)CC[C@]4(C)C3=CC[C@]12C)CO [Ganoderol B] | 7.7
2 | C=C(CC[C@@H](C(=O)O)[C@H]1[C@H](O)C[C@@]2(C)C3=CC[C@H]4C(C)(C)[C@@H](O)CC[C@]4(C)C3=CC[C@]12C)C(C)C [Dehydrotumulosic acid] | 8.5
3 | CC1(C)O[C@H]2CC(=O)OC[C@]23[C@H]2CC[C@@]4(C)[C@H](c5ccoc5)OC(=O)[C@H]5O[C@]54[C@]2(C)[C@@H](O)C(=O)[C@@H]13 [Rutaevin] | 0
4 | COc1cc(OC)cc(OC)c1 [1,3,5-Trimethoxybenzene] | 55.2
5 | COc1ccc(OC)cc1 [1,4-Dimethoxybenzene] | 21
6 | COc1cc(O)cc(OC)c1 [3,5-Dimethoxyphenol] | 32.7
7 | O=C1N[C@@H](Cc2ccccc2)C(=O)N2CCC[C@@H]12 [Cyclo(L-Phe-L-Pro)] | 11.1
8 | Oc1ccc(CCc2cc(O)cc(O)c2)cc1 [Dihydroresveratrol] | 10.7
9 | CCCCCCCCCCCCCCCc1cc(O)cc(O)c1 [5-Pentadecylresorcinol] | 51.7
10 | CCCCCCCCCCCC1=C(O)C(=O)C=C(O)C1=O [Embelin] | 12.3
11 | O=c1c(O)c(-c2ccc(O)cc2)oc2c(O)c(O)cc(O)c12 [Herbacetin] | 0
12 | O=C1CCC[C@@H]2[C@H]3CCCN4CCC[C@@H](CN12)[C@H]34 [Allomatrine] | 8.4
13 | COC[C@@H]1Cc2cc(OC)c3c(c2[C@H](c2ccc(OC)c(OC)c2)[C@H]1COC)OCO3 [Hypophyllanthin] | 24.8
14 | C=C1C(=O)O[C@H]2C[C@@H](C)[C@@H]3CCC(=O)[C@@]3(C)[C@@H](OC(C)=O)[C@H]12 [Ergolide] | 57.9
15 | C=C1C(=O)O[C@H]2C[C@@H](C)[C@@H]3C=CC(=O)[C@@]3(C)[C@@H](OC(C)=O)[C@H]12 [Bigelovin] | 4.5
16 | C=C1C(=O)O[C@H]2C[C@@H](C)[C@@H]3[C@@H](OC(C)=O)C[C@H](O)[C@@]3(C)[C@@H](OC(C)=O)[C@H]12 [Britannin] | 3
17 | CC1(C)O[C@H]2CC(=O)OC[C@@]23[C@H]1CC(=O)[C@@]1(C)C2=CC(=O)O[C@@H](c4ccoc4)[C@]2(C)CC[C@@H]13 [Deoxylimonin] | 9.8
18 | CC(=O)O[C@@]12CO[C@@H]1C[C@@H](O)[C@@]1(C)C(=O)[C@H](O)C3=C(C)[C@@H](OC(=O)[C@H](O)[C@@H](NC(=O)c4ccccc4)c4ccccc4)C[C@@](O)([C@@H](OC(=O)c4ccccc4)[C@H]21)C3(C)C [7-Epi 10-desacetyl paclitaxel] | 21.4
